The results in this text go back to the OligoGym collection.
Further: reference of the scale not given here.

One experiment deals with SURF1. Briefly: pooled miR-30 sensor sort-seq; sequence = guide strand. As to conditions: shRNA.
For TCAGGATTCACTTTCTTCCTGG, the sensor-assay potency score (higher = more potent) amounted to 0.148.

Take TTCCAGGTCTCGATAATGCCAG: the sensor-assay potency score (higher = more potent) was -0.863.

In turn, TTGAAATACTGCATTATCCAGG registered a sensor-assay potency score (higher = more potent) of -0.184.

TTTCTTAAACCACAGGTAGGAT registered a sensor-assay potency score (higher = more potent) of -0.803.

TCTGTCAGCCTCACCATCCCAA came in with a sensor-assay potency score (higher = more potent) of -0.843.

For a further experiment, the target named is SYBU. Described as above. The following applies: shRNA.
Sequence TTAAATGGAAACACTAATCTTT came in with a sensor-assay potency score (higher = more potent) of 0.258.

With TTCACCAACCATTCCAATCGTG, the sensor-assay potency score (higher = more potent) stood at 0.00982.

TTTGATTCCTTCTTATATCGAG gave a sensor-assay potency score (higher = more potent) of 0.632.

TAACAGTTTAAGAACAAACAAG registered a sensor-assay potency score (higher = more potent) of -1.43.

In turn, TCATCGAACAAATCTGTGCTGT showed a sensor-assay potency score (higher = more potent) of -0.248.

Sequence TCACCAACCATTCCAATCGTGC displayed a sensor-assay potency score (higher = more potent) of -1.21.

In the case of TTGTAGGAGCCTGAGTTGCTAC, the sensor-assay potency score (higher = more potent) was -1.24.

With TTGATTCCTTCTTATATCGAGA, the sensor-assay potency score (higher = more potent) is -0.708.

In turn, TAAAATCAGCTTCACTACCTGG showed a sensor-assay potency score (higher = more potent) of -0.495.

Consider TTGCATGAACTTCTGCATCCAC, for which the sensor-assay potency score (higher = more potent) was 0.0297.

In the case of TTCTGCATCCACATTGGCGTAG, the sensor-assay potency score (higher = more potent) is -0.476.

TTCGATGACCTGTTTGAGCTGT came in with a sensor-assay potency score (higher = more potent) of 0.425.
